Data taken from PubChem BioAssay AID680 (PCMD, 2007).
In all, about 62,000 compounds went through this assay and about 120 (0.19%) were called active. No stated cut-off is given here; in the data, active means inhibition above about 20% (passing the limit was not always enough); inactive means the rest. For the sample, actives were picked, then their nearest neighbours and some compounds at random.

target: Coagulation factor XI (Homo sapiens) (UniProt P03951); experiment: FXIa protease inhibitors in compound pools, primary screen, biochemical, 10-compound mixtures (AID 680); settings: purified FXIa, fluorogenic substrate, pooled mixtures; at 5 µM; active compounds read high;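 further: each value is inhibition by a whole ten-compound pool holding the compound; 0% = enzyme with no mixture and 100% = wells lacking enzyme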
Sequence (P03951 19-387 limits assumed): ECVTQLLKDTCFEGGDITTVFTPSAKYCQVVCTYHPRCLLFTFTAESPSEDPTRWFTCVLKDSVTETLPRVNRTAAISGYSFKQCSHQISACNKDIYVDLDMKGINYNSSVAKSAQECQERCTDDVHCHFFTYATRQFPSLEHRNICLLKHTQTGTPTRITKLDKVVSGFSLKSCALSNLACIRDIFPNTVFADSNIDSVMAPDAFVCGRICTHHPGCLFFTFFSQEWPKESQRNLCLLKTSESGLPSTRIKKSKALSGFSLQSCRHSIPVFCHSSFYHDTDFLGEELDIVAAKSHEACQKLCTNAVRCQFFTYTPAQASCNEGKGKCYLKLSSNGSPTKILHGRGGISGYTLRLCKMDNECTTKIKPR
Sequence (P03951 388-625 limits assumed): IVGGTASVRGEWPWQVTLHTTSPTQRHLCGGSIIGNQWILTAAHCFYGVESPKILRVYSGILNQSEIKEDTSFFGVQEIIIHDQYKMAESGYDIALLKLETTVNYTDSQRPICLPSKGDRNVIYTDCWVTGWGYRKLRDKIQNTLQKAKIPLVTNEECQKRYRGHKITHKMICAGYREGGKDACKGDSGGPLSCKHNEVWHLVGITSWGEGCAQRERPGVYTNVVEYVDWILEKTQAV

Compound | inhibition
CCc1ccc(-c2nnn(Cc3nc4ccccc4s3)n2)cc1 | 9.76% (inactive)
O=C(CSC1=Nc2ccccc2C2=NC(c3ccccc3)C(=O)N12)NCC1CCCO1 (configuration not stated) | 2.26% (inactive)
CCOC(=O)N1CCC(NC(=O)C(C)n2c3ccccc3c3cnn(C)c(=O)c32)CC1 (configuration not stated) | -52.1% (inactive)
c1ccc2c(CNn3cnnc3)cccc2c1 | 7.96% (inactive)
CCN(CC)CCN1C(=O)C(=O)/C(=C(/O)c2ccccc2)C1c1ccccc1F (configuration not stated) | 4.21% (inactive)
Cc1ccc(S(=O)(=O)N2CCCC2C(=O)NCc2ccco2)cc1 (configuration not stated) | 3.07% (inactive)
COc1ccc(CN2C(=O)CN=C2Nc2ccc(C)cc2C)cc1 | 9.03% (inactive)
Fc1ccccc1OCCSc1nc2ccccc2o1 | 5.06% (inactive)
Cc1c2cn[nH]c(=O)c2c(C)n1Cc1ccc(F)cc1 | 3.31% (inactive)
O=C1CC2(CCCCC2)Oc2ccc(OCC(=O)N3CCOCC3)cc21 | 4.52% (inactive)
CCOc1ccccc1NC(=O)Nc1cc(OC)ccc1OC | 1.07% (inactive)
CN1CCN(c2cc(=O)n(-c3ccc(Cl)cc3)c(=O)[nH]2)CC1 | -10.3% (inactive)
O=C(Nc1nnc(CCc2ccccc2)s1)C1CCCO1 (configuration not stated) | 21.3% (active)
CCOC(=O)Nc1ccccc1N1C(=O)c2ccccc2C1=O | 7.59% (inactive)
Cc1ccc(S(=O)(=O)C(C#N)c2nc3ccccc3nc2N2CCCC2)cc1C (configuration not stated) | -0.215% (inactive)
Cc1nonc1OCCn1nnnc1N | -1.41% (inactive)
Cc1cccc2c1N(CC(=O)OC(C)C)C(=O)C2=O | 1.41% (inactive)
COc1ccc(C2N=C(N)N=C(N)N2c2ccccc2)cc1OC (configuration not stated) | 1.53% (inactive)
COC(=O)c1ccc(CN(c2ccccc2OC)S(=O)(=O)c2cccs2)o1 | -7.66% (inactive)
CN(CCCC(=O)Nc1nccs1)S(=O)(=O)c1ccc(Cl)cc1 | 2.62% (inactive)
CCOC(=O)N1CCC(Nc2c(NCCCN3CCN(c4ccc(OC)cc4)CC3)c(=O)c2=O)CC1 | 12.6% (inactive)
Cc1cccc(Cn2c(N3CCN(c4ccccc4)CC3)nc3c2c(=O)n(C)c(=O)n3C)c1 | -1.79% (inactive)
O=C(c1ccccc1)c1ccc(OC(=O)N2CCCC2)cc1 | 5.6% (inactive)
COc1ccc(CCN2CNc3c(c(=O)n(C)c(=O)n3C)C2)cc1OC | 10.4% (inactive)
O=C(c1cccc(C(=O)N2CCN(c3ccc(F)cc3)CC2)c1)N1CCN(c2ccc(F)cc2)CC1 | 0.53% (inactive)

Compound | inhibition
O=C(Cn1cnc2c(cnn2-c2ccc(F)cc2)c1=O)NCCc1ccccc1 | -10.3% (inactive)
COc1cccc2c(=O)n(CC(=O)N3CCCCCC3)ccc12 | -15.3% (inactive)
Cc1nc2nc3c(cn2n1)C(=O)CC(c1ccccc1)C3 (configuration not stated) | 1.31% (inactive)
CN(C)S(=O)(=O)c1ccc(Oc2ccc(S(=O)(=O)N(C)C)cc2)cc1 | 7.21% (inactive)
O=C(CS(=O)(=O)c1cn(Cc2ccc(Cl)cc2)c2ccccc12)N1CCOCC1 | -16.2% (inactive)
Cc1ccc2nc(NCCCNC(=O)c3cnccn3)c(C#N)cc2c1 | -0.515% (inactive)
CCN(CC)CCCNC(=O)c1cc(-c2cccc(Cl)c2)on1 | 5.02% (inactive)
CCOc1ccccc1NC(=O)C1CCN(S(=O)(=O)c2c(C)nn(C)c2C)CC1 | 9% (inactive)
Cc1oc(-c2cccc(Cl)c2)[n+]([O-])c1C | 1.39% (inactive)
CCn1cc(C(=O)NCC2CCCO2)c(=O)c2cc(S(=O)(=O)N3CCCCC3)ccc21 (configuration not stated) | 2.28% (inactive)
CC12CN(Cc3ccccc3)CC(C)(CN(Cc3ccccc3)C1)C2=NO | -5.8% (inactive)
c1ccc(COc2nsnc2N2CCOCC2)cc1 | 11.9% (inactive)
Cc1ccccc1-c1nc(CS(=O)(=O)CC(=O)N2CCc3ccccc3C2)c(C)o1 | 11.3% (inactive)
CCN(c1ccccc1)S(=O)(=O)c1ccc(N)cc1 | 0.065% (inactive)
CC1COC2C(O1)N(S(C)(=O)=O)CCN2S(C)(=O)=O (configuration not stated) | 1.71% (inactive)
COC(=O)c1cc(NC2c3ccccc3C(=O)N2c2ccc(Cl)cn2)cc(C(=O)OC)c1 (configuration not stated) | 3.54% (inactive)
Cc1cccc(NC(=O)CSC(N)=O)c1C | 4.87% (inactive)
C=CCN(c1ccc(C(N)=O)cc1)S(C)(=O)=O | 9.34% (inactive)
Cc1cnc(C(=O)OCC(=O)Nc2ccc(Cl)cc2Cl)cn1 | 6% (inactive)
CCOC(=O)Cn1c(CN(Cc2ccccc2)Cc2ccccc2)nc2c1c(=O)[nH]c(=O)n2C | -7.29% (inactive)
CN(C(=O)c1ccno1)c1nnc(-c2cccnc2)s1 | 0.72% (inactive)
COC(=O)[C@H](Cc1ccccc1)NC(=O)N1CC(C)OC(C)C1 (some centres not stated) | -17.5% (inactive)
Cc1ccc(S(=O)(=O)N(C)CC(=O)N2CCc3ccccc32)cc1 | 4.38% (inactive)
CCn1c(SCCC(C)C)nnc1-c1c[nH]c2ccccc12 | 27.8% (active)
CC(C)(C)c1csc(NC2=NS(=O)(=O)c3ccccc32)n1 | 0.915% (inactive)

Compound | inhibition
CN(Cc1ccccc1)Cc1ccccc1F | 11% (inactive)
CC(C)(C)Oc1ncc(Br)c(OC(C)(C)C)n1 | -2.49% (inactive)
CC(C)(C)c1ccc(C(=O)NCCC(=O)NCc2ccco2)cc1 | 3.48% (inactive)
CCOc1ccc(N=C2SC(C(=O)O)CC(=O)N2C)cc1 (configuration not stated) | -15.5% (inactive)
O=C(CSc1nnc(-c2ccncc2)n1C1CCCCC1)Nc1ccccc1 | 8.47% (inactive)
Cc1nc2nc[nH]n2c(=O)c1NC(=O)c1cccc(OCC(C)C)c1 | 8.27% (inactive)
CCOC(=O)CSc1nnc(CNC(=O)Cc2ccccc2)n1-c1ccccc1OC | 13.1% (inactive)
CC1CCN(c2nc3c(c(=O)[nH]c(=O)n3C)n2CCCc2ccccc2)CC1 | -1.49% (inactive)
O=S(=O)(c1cccc(-c2nnc(SC(F)F)n2-c2ccccc2)c1)N1CCCCC1 | 6.38% (inactive)
Cc1cccc(NC(=O)C2CCCN2S(=O)(=O)c2ccc(F)cc2)c1C (configuration not stated) | 23.4% (active)
Cn1c(=NC(=O)c2cnccn2)sc2ccccc21 | 5.25% (inactive)
O=C(Nc1ccc(Cl)cn1)c1cnn2cccnc12 | 3.33% (inactive)
O=C(NCCCN1CCN(c2ccccc2F)CC1)C1CCC(=O)N1C1CCCCC1 (configuration not stated) | 0.475% (inactive)
Cc1cc(NC(=O)CN2CCCCC2C)nc2c1c(=O)oc1ccccc12 (configuration not stated) | 11.6% (inactive)
COc1ccccc1CNC(=O)CCCn1c(=O)c2ccccc2n(CC(=O)NC2CCCC2)c1=O | 0.555% (inactive)
COc1ccc2c(CC(=O)Nc3nnc(C4CC4)s3)coc2c1 | 4.86% (inactive)
N=c1c2c3c(sc2ncn1CCCN1CCOCC1)CCCCC3 | 42.3% (inactive)
Brc1cccc(-c2nnc3n2CCC3)c1 | 2.48% (inactive)
C=C(C)COc1ccc(-c2n[nH]c(C)c2-c2ccccc2OC)c(O)c1 | 21.4% (active)
CCOC(=O)c1c(-n2cnnn2)sc(C)c1C | 13.6% (inactive)
COc1ccc(S(=O)(=O)N2CCCC(C(=O)N3CCN(C)CC3)C2)cc1C (configuration not stated) | 8.05% (inactive)
CCc1nnc(NC(=O)c2cccs2)s1 | 5.55% (inactive)
O=c1c2ccccc2nnn1CSc1nc2sc3c(c2c(=O)n1CC1CCCO1)CCC3 (configuration not stated) | 0.04% (inactive)
CCOC(=O)C1CCN(C(=O)Cc2c(C(=O)O)[nH]c3ccccc23)CC1 | 6.1% (inactive)
CCOC(=O)NC(C(F)(F)F)(C(F)(F)F)P(=O)(c1ccccc1)c1ccccc1 | 22.6% (active)

Compound | inhibition
COC(=O)[C@@H](NC(=O)NCc1cccc(OC)c1)C(C)C | -1.25% (inactive)
CC1CN(c2cc(=O)n(-c3cccc(Br)c3)c(=O)[nH]2)CC(C)O1 (configuration not stated) | 6.23% (inactive)
O=C(CSc1nnc(-c2cccs2)n1-c1ccccc1)N1CCN(C(=O)c2ccco2)CC1 | -14.5% (inactive)
C=CCNC(=O)C12CC3CC(C1)CC(C(=O)NCC=C)(C3)C2 | 4.77% (inactive)
COc1ccc(Cn2c(=O)sc3ccccc32)cc1OC | -0.795% (inactive)
Cn1c(NC(=O)c2ccco2)c(-c2ccccc2Cl)c(=O)c2ccccc21 | 7.49% (inactive)
O=C(CN1CCN(c2ccccc2F)CC1)c1ccc2c(c1)OCO2 | 4.78% (inactive)
CCCCCCC(=O)N(O)C1CC(=O)N(c2ccccc2)C1=O (configuration not stated) | 1.64% (inactive)
N#CCCn1ncc2ccccc21 | -0.96% (inactive)
COc1ccc(CSc2nc(N3CCOCC3)c3c(c2C#N)CC(C)(C)OC3)cc1 | -0.245% (inactive)
COc1ccc(C)cc1NC(=O)CSc1nc(SC)ns1 | 6.14% (inactive)
O=C(O)c1ccc(F)c(S(=O)(=O)Nc2ccccc2)c1 | 7.12% (inactive)
COc1ccc(Cc2nnc(NS(=O)(=O)Cc3ccccc3)s2)cc1 | 10.4% (inactive)
O=S(=O)(NCCNS(=O)(=O)c1ccccc1)c1ccccc1 | -3.77% (inactive)
COc1cc2cc(CN(CCN3CCCC3)C(=O)Nc3ccccc3Cl)c(=O)[nH]c2cc1OC | 2.35% (inactive)
COc1ccccc1Cn1c(=S)[nH]c2cc(C(=O)N3CCN(C)CC3)ccc2c1=O | 5.3% (inactive)
Cc1cn(COC/C=C/c2ccccc2)c(=O)[nH]c1=O | -1.04% (inactive)
COc1cccc(-n2cc3c(c2-c2ccccc2)c(=O)n(C)c(=O)n3C)c1 | 3.95% (inactive)
O=C(c1ccccc1)c1ccc2nc(N3CCCCC3)c3nncn3c2c1 | 5.07% (inactive)
CCc1c(C)n([O-])c2c([n+]1=O)CCCCC2 | 5.37% (inactive)
COc1ccc(CCNS(=O)(=O)c2ccc(C(=O)NCc3ccco3)cc2)cc1OC | 2.31% (inactive)
CCOCCOC(=O)C1=C(C)N(C)C(=O)NC1c1ccccc1F (configuration not stated) | 5% (inactive)
